This is a sample that favours compounds with a hit; in the whole collection about 3.9% have one here.
Tb PFK block = blocks T. brucei phosphofructokinase; T. brucei PFK, ADP-Glo luminescence; Potency, µM (doses to about 57.5 µM), for inactives: at the highest dose activity, negative = inhibition, usual class: inhibitors; 330,000 compounds, 0.17% hits; AID 485367;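 further: 0% = uninhibited 1x PFK enzyme wells and -100% = no-enzyme wells; nearly all actives have a fitted effect of over 60% in size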
Target sequence (O15648 whole entry, looked up): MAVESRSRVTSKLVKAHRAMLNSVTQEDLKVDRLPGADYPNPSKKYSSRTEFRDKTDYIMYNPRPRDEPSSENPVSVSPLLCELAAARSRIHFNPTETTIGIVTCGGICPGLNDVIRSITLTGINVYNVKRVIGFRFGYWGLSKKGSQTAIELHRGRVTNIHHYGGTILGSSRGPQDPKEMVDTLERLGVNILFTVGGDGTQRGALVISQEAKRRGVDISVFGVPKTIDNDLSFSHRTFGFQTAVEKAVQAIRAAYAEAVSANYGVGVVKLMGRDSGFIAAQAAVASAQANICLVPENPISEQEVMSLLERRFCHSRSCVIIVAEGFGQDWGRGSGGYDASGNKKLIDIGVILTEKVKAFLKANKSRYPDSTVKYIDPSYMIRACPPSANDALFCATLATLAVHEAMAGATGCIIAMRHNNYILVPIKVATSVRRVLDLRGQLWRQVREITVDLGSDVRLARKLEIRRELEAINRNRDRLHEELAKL
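ADP-Glo luminescence quantified ADP after 45 min at room temperature, with 1.25 nM T. brucei PFK, 0.1 mM ATP and 0.5 mM fructose-6-phosphate in pH 8.0 TEA buffer. qHTS titrations up to 57 µM; curves classified by quality.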
BRCA1 expr up = activators of BRCA1 expression | Potency, µM (highest dose often 46.1 µM), for inactives: top-dose activation, most hits filed as activators | MCF7-BRCA1-FFLuc reporter, luminescence, 48 h; response scale: scaled: vehicle 0%, 10 µM genistein 100% | 380,000 compounds, 1.1% hits; further: nearly all actives have a fitted effect of over 80% in size
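Cells: MCF7-BRCA1-FFLuc, 2000/well. Exposure: 48 h, 37 °C, 5% CO2. Read: luminescence, 15 min post-substrate. Controls: genistein 10 microM (maximal activation), DMSO (neutral).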
VDR inh = blocks the human vitamin D receptor; AID 504847; 400,000 compounds, 0.93% hits; Potency, µM, for inactives: max response, negative = inhibition, hits mostly inhibitors; VDR-SRC2-3 peptide fluorescence polarization, 2 h; P11473; further: on the % scale 0 is the no-effect control and ±100 the full control effect
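Reagent solutions, kept cold and dark, are dispensed first; compounds are then pinned in at 23 nl, plates briefly spun, and incubated 2 h at ambient temperature. Inhibition of VDR–SRC2-3 peptide binding is read by fluorescence polarization.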
PLK1 PBD inh = inhibitors of human PLK1 polo-box domain binding; P53350; Plk1 PBD binding of FITC phosphopeptide, fluorescence polarization; Potency, µM, for inactives: max response, negative = inhibition, usual class: inhibitors; 360,000 compounds, 2.8% hits; AID 720504; further: series mostly up to about 57 µM; on the % scale 0 is the no-effect control and ±100 the full control effect; nearly all actives have a fitted effect of over 65% in size
* = called active by the depositor; ? = inconclusive; / = no result shown; [ ] = dose if it differs, or a comment. The call rests on the fitted dose curve; in most records, active means well fitted curve in the direction sought with a large enough effect; inconclusive means small, poorly fitted or top-dose-only effect, or another doubt; inactive means no such curve, though single readings can be large; an effect the other way counts as inactive or inconclusive. Potency means the concentration at half of the fitted maximal effect.

SMILES | Tb PFK block | BRCA1 expr up | VDR inh | PLK1 PBD inh
Cc1ccccc1N1C(S)=C(C#N)C(=O)NC1c1ccco1 (stereo not given) | -7% | -17% | 79µM* | ?
O=C(CSc1n[nH]c(=O)[nH]c1=O)N1CCCCCC1 | -2% | 6% | ? | 27µM*
CC(=O)Nc1cccc(/C(C)=N/NC(=O)c2cccs2)c1 | -1% | ? | -17% | 2%
Cc1nn2c(C)c(C(=O)NCc3cccc(Br)c3)cnc2c1-c1ccccc1 | / | / | -1% | /
O=C(O)c1ccc(CSc2nc(-c3ccc(Cl)cc3)cc(C(F)(F)F)n2)cc1 | -2%[0.46 µM] | 0% | 0% | 21µM*
CC(C)OC(=O)n1c(=S)oc2ccccc21 | -7% | 8% | -9% | -8%
O=C(Nc1nccs1)c1ccc2sc([C@H]3C[C@H](O)[C@@H](CO)O3)nc2c1 | / | 13µM* | / | -2%
Brc1cccc(CNCCCN2CCOCC2)c1 | -4% | 5% | -28% | 27µM*
Cc1cccc(C)c1NC(=O)c1ccc2nc(CCc3ccccc3)oc2c1 | / | / | -1% | /
O=C(O)/C(=C\c1cn(-c2ccccc2)nc1-c1cccnc1)NC(=O)c1ccccc1 | 1% | -2% | 0% | 6%
COc1ccc(-c2noc(CN(C(=O)c3ccc(C)cc3C)C(C)C)n2)cc1 | / | -31% | -7% | /
CCOC(=O)c1csc(NC(=O)CSc2nnc(C3CC3)n2C)n1 | -14% | 19% | -19% | 27µM*
Oc1ccc(CNc2ccc(F)cc2)c2cccnc12 | -7% | -88% | ? | 3.4µM*
O=C(Nc1ccc(-c2cnco2)cc1)c1ccccc1 | -8% | 2.8µM* | 1% | -11%
NC(=O)NCCC[C@H](N)C(=O)O | / | / | -6% | /
Cc1cc2c(cc(C(=O)OCC(=O)NC3CCCCC3)n2C)o1 | / | 0% | ? | 27µM*
COc1ccc(C=C2SC(=S)NC2=O)c(OC)c1OC | / | -82% | -23% | -23%
C=CCN(C(=O)C1=NN(C2CCS(=O)(=O)C2)C(=O)CC1)c1nc(-c2ccc([N+](=O)[O-])cc2)cs1 (stereo not given) | 1% | 5µM* | ? | -9%
CC(=O)c1cccc(NC(=O)c2ccc(OC3CSC3)cc2)c1 | 1% | 28% | -8% | -18%
CSc1nc(Oc2cccc(C(F)(F)F)c2)cc(C(F)(F)F)n1 | 2% | 6% | -23% | 27µM*
COc1ccc2c(Cl)c(C(=O)NN)sc2c1 | -4% | -15% | -10% | -1%
Cc1cc(NC(=O)c2ccc(C(C)(C)C)cc2)no1 | / | ? | 4% | ?
CN(C)/C=N/c1sc2c(c1C#N)CCCC2 | 6% | ? | -10% | -4%
O=C(Nc1ccc2nc(-c3ccc(Br)o3)[nH]c2c1)c1cccs1 | 1% | 10µM* | -13% | -13%
O=C(Cn1cnc2sc3c(c2c1=O)CCCC3)NCC(=O)Nc1c(F)cc(F)cc1Br | 17% | -44% | -14% | 30µM*
SMILES | Tb PFK block | BRCA1 expr up | VDR inh | PLK1 PBD inh
O=C(CCOc1ccccc1)NO | / | 19% | / | /
COc1ccc(C=C2C(=O)OC(C)(C)OC2=O)cc1OC | -2% | -2% | -3% | 13µM*
Fc1ccc(-n2c(=S)[nH]c3cccnc32)cc1 | -17% | 1% | -15% | 12µM*
N#CCCn1c(=O)c(CCc2ccccc2)nc2cnc(Nc3ccccc3)nc21 | / | / | 0% | /
O=[N+]([O-])c1ccc(S(=O)(=O)Nc2nc(-c3ccccc3)cs2)cc1 | 2% | -16% | -1% | ?
Oc1ccc(N=Cc2ccc(O)c(O)c2)cc1 | -11% | -70% | ? | 21µM*
CCOC(=O)c1cc([N+](=O)[O-])c([N+](=O)[O-])cc1NC(C)=O | -6% | -98% | ? | 8.4µM*
COc1ccc(CNC(=O)Cn2cnc3c(OCc4ccccc4)ncnc32)cc1 | -6% | -12% | 10% | 0%
O=CN1N=C(c2ccccc2)CC1c1ccc(Cl)cc1 (stereo not given) | 0% | -3% | 3% | -6%
CCn1c(COc2ccc(OC)cc2)nc2ccccc21 | -3% | 11µM* | 2% | -13%
O=C1C(O)=C(O)C(=O)c2ccccc21 | / | -50% | 8.9µM* | -16%
CCOC(=O)c1ccc2ncc3c(-c4ccccc4)nn(-c4ccc(F)c(Cl)c4)c3c2c1 | / | -11% | -8% | /
Cc1ccsc1/C=N/NC(=O)c1ccc(-n2cccc2)cc1 | 0% | 11µM* | 20% | 4%
Cn1c(CNC(=O)c2ccccc2)nnc1SCC(=O)Nc1nccs1 | -1% | -4% | ? | 3.4µM*
CCCN(CCC)S(=O)(=O)c1ccc(C(=O)OCCN2C(=O)c3cccc4c(N5CCOCC5)ccc(c34)C2=O)cc1 | 0% | -8% | -10% | 15µM*
COc1cccc(OCc2cc(C(=O)N(C)C3CCCCC3)no2)c1 | / | 11µM* | / | 1%
CCCNC(=O)C1(C)CCN(C(=O)c2c(F)ccc(C)c2F)C1 (stereo not given) | / | 0% | / | -7%
COCC(=O)Nc1c(C(=O)Nc2cccc(OC)c2)oc2ccccc12 | 2% | ? | 1% | -1%
COc1cccc(-c2nc(CS(=O)(=O)CC(=O)NC3CCC(C)CC3)c(C)o2)c1 (stereo not given) | -3% | -8% | ? | 24µM*
CCOc1ccc(N2C(=O)CC(N(Cc3ccco3)C(=O)CC)C2=O)cc1 (stereo not given) | -5% | 5% | -8% | 27µM*
CC1CCc2c(sc(NC(=O)COC(=O)C3CCCO3)c2C#N)C1 (stereo not given) | -2% | 19% | -22% | -1%
CCOC(=O)c1c(C)cc(O)c(C)c1O | / | / | -3% | /
COc1ccc(NC(=S)NNc2ccc(C(=O)O)cc2)cc1 | 7% | 59% | 32µM* | ?
Cn1cccc1C(=O)NCc1ccccn1 | -1% | 3% | -2% | 0%
Cc1nn(-c2ccccc2)c2c1N(CCCC(=O)NCc1ccc(OC(C)C)cc1)C(=O)CS2 | / | -46% | 13% | /
Cc1[nH]n(-c2ccccc2)c(=O)c1C(c1cccc([N+](=O)[O-])c1)c1c(C)[nH]n(-c2ccccc2)c1=O | 29% | -40% | 56µM* | 24µM*
CC1=C(/C=C/C(C)=C/C=C/C(C)=C/C(=O)O)C(C)(C)CCC1O (stereo not given) | / | / | 71µM* | /
N#Cc1cccc(-c2cncnc2NCc2cccnc2)c1 | / | / | -9% | /
CCN(CC)c1nc2ccccc2n(Cc2cccc(OC)c2)c1=O | 2% | -26% | -5% | 0%
